HEK293 cAMP cs – parental HEK293 cAMP activation (counter-screen) | parental HEK293 CNG cAMP sensor, membrane potential fluorescence | Potency, µM (titrated, usually from 57.1 µM), inactives show at the top dose activation, hits mostly activators | 73,000 tested, 2.5% active | AID 938; also: % of control where 0% means no effect; nearly all actives have a fitted effect of over 55% in size
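Parental HEK 293 cells stably expressing a modified CNG channel (no TSHR) report cAMP rise as membrane depolarization. Membrane potential dye with 100 uM RO 20-1724 was loaded for 60 min at room temperature, then compound added for 30 min; fluorescence read at 590 nm.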
Imprint erasure – inducers of genomic imprint erasure in mouse ES cells. Potency, µM (top dose mostly 60.7 µM), without a hit: at the top dose activity change, positive = activation, hits mostly activators. mouse ES Peg3-LacZ reporter, beta-gal luminescence, 40 h. 110,000 tested, 0.02% active
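Gelatin-coated wells received 300 freshly trypsinized female ES cells with a Peg3LacZ-Neo reporter on the maternal allele, then incubated 40 hours at 37C. BetaGlo was added for 5 minutes at room temperature before a single luminescence read.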
TSHR ag – TSH receptor (human) agonism. P16473. HEK293-CNG-TSHR cells (CNG channel as cAMP sensor), membrane potential dye, cAMP. Potency, µM (doses to about 57.1 µM), for the others: at the highest dose activation, hits mostly activators. 73,000 tested, 0.48% active. AID 926; active = well fitted activation curve with a large enough effect in the main read-out, with a control signal flat, not every such curve was filed as active; inconclusive = small, poorly fitted or top-dose-only effect, or a change in a side signal; inactive = no such curve, though single readings can be large or run the other way; % of control where 0% means no effect;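 also: the control signal comes from parental cells without the receptor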
Target sequence (P16473 whole entry, looked up): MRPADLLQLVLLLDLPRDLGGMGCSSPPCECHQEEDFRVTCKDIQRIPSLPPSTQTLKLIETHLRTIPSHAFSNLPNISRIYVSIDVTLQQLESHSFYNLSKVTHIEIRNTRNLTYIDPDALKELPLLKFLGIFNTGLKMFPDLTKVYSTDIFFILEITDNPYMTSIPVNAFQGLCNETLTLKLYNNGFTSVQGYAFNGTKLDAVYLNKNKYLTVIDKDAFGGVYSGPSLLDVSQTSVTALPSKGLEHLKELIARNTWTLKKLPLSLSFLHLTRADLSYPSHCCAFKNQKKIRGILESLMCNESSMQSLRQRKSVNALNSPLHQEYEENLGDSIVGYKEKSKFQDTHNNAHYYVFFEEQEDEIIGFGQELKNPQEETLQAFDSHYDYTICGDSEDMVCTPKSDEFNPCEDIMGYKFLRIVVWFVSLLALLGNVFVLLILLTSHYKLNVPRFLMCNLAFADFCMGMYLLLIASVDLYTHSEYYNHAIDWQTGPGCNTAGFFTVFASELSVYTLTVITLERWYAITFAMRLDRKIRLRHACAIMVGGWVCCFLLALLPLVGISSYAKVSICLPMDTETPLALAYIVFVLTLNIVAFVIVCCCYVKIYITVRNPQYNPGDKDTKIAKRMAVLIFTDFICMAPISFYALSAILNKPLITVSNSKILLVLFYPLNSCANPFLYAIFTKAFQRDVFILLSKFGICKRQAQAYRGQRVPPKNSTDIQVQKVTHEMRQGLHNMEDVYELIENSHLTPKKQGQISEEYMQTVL
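cAMP rise detected as CNG-channel membrane depolarization by fluorescent dye (emission 590 nm), 30 min after compound, following 60 min dye loading containing 100 uM RO 20-1724 at room temperature. Cells: TSHR/CNG HEK 293, with parental CNG HEK 293 as control.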
p53ts 32C kill – kills p53ts cells at the permissive temperature; H1299-p53A138V at 32C, ATP luminescence viability, 24 h; Potency, µM (top dose mostly 46.1 µM), inactives show at the top dose activity change, negative = cytotoxicity, most hits filed as cytotoxic; 130,000 tested, 0.93% active; AID 924;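 also: 0% = DMSO and -100% = full killing by reference compound; nearly all actives have a fitted effect of over 55% in size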
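H1299-p53 A138V cells (temperature-sensitive p53) exposed 24 h to up to 46 uM compound at 32C, where p53 is wild-type in conformation. Viability read as ATP luminescence and normalised to DMSO and 100 uM tamoxifen. AC50 fitted with the Hill equation.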
IkB signaling – inhibitors of IkB signaling in ABC-DLBCL cells; ABC-DLBCL IkBa-CBG/CBR dual luciferase ratio, 4 h; response scale: scaled: untreated 0%, proteasome inhibitor 100%; Potency, µM (highest dose often 57.1 µM), for the others: at the highest dose IkBa stabilization activation; 110,000 tested, 0.04% active; AID 445; active = well fitted curve in the direction sought with a large enough effect in the signal ratio, not every such curve was filed as active; inconclusive = small, poorly fitted or top-dose-only effect, or a change in a side signal; the % refers to the signal ratio;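 also: the direction sought is a rising ratio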
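In this assay, an IκBα–CBG68 fusion accumulates when IKK-driven degradation is blocked; native CBR normalizes for cell number. OCI-Ly3 cells were treated 4 h with compound and doxycycline, then green and red light read after Chroma-Glo addition.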
p53ts 39C tox – cytotoxicity in p53ts cells at nonpermissive temperature; 130,000 tested, 1.5% active; H1299-p53A138V viability at 39C, ATP luminescence, 24 h; Potency, µM (top dose mostly 46.1 µM), without a hit: at the highest dose activity change, negative = cell killing, actives largely listed as cytotoxic; also: % is scaled to controls: 0 for no effect and ±100 for the full control effect; nearly all actives have a fitted effect of over 55% in size
* hit, by the source's call; [ ] = remark or other dose. Shown are actives, neighbours in structure and some others; about 3.1% of the full set was active somewhere. Unless noted, calls follow the shape of the dose curve; as a rule, active = well fitted curve in the direction sought with a large enough effect; inconclusive = small, poorly fitted or top-dose-only effect, or another doubt; inactive = no such curve, though single readings can be large; an effect the other way counts as inactive or inconclusive. Potency is read from the fitted curve at half-maximal effect.

What do the screens show for `CCOC(=O)c1ccc(NC(=O)C2CCCN(c3ncnc4onc(-c5ccc(F)cc5)c34)C2)cc1` (stereo not drawn)?
Imprint erasure: 12%[10.9 µM]; p53ts 32C kill: -4%; IkB signaling: inconclusive; p53ts 39C tox: -13%

How did O=C(CCn1c(=O)c2cccn2c2cccnc21)N1CCN(c2cccc(Cl)c2)CC1 do in these assays?
Imprint erasure: -20%[10.9 µM]; p53ts 32C kill: 3%; IkB signaling: -1%; p53ts 39C tox: -1%

How did CCOc1cccc(NC(=O)C2CC(=O)N(C)C(=Nc3cccc(OC)c3)S2)c1 (stereo not drawn) do in these assays?
Imprint erasure: -17%[10.9 µM]; p53ts 32C kill: inconclusive; IkB signaling: 20%; p53ts 39C tox: 13µM*

How did CN(C)c1ccc(-c2nc(Nc3ccncc3)c3ccccc3n2)cc1 do in these assays?
HEK293 cAMP cs: -49%; TSHR ag: inconclusive; p53ts 32C kill: 10µM*; IkB signaling: -7%[11.4 µM]; p53ts 39C tox: 7.9µM*

How did Cc1occc1-c1nnc(SCC(=O)N2CCOCC2)n1CC(C)C do in these assays?
p53ts 32C kill: 6%; p53ts 39C tox: 19%

What do the screens show for `CCOC(=O)Cn1c(=O)n(C2CCCCC2)c2nc(-c3ccc(OCC)cc3)nc(C(N)=O)c21`?
Imprint erasure: 10%[10.9 µM]; p53ts 32C kill: 2%; IkB signaling: 1%; p53ts 39C tox: 0%

Results for CCN(CC)CCNC(=O)c1ccc2c(=O)n3nc(Nc4cccc(Cl)c4C)sc3nc2c1 ?
Imprint erasure: -4%[10.9 µM]; p53ts 32C kill: inconclusive; IkB signaling: -3%; p53ts 39C tox: 20µM*

Results for CCc1ccc2ncc3c(-c4ccc(C)cc4)nn(CC(=O)Nc4ccc(C)cc4)c3c2c1 ?
Imprint erasure: -8%[10.9 µM]; p53ts 32C kill: -6%; IkB signaling: 2%; p53ts 39C tox: -10%

Results for CC1CCN(c2ncnc3c2nnn3C)CC1 ?
Imprint erasure: -6%[10.9 µM]; p53ts 32C kill: 8%; IkB signaling: -6%; p53ts 39C tox: -8%

Results for CC(C)CS(=O)(=O)c1oc(-c2ccc(F)cc2)nc1S(=O)(=O)c1ccccc1 ?
Imprint erasure: -42%[10.9 µM]; p53ts 32C kill: 10µM*; IkB signaling: inconclusive; p53ts 39C tox: 2.5µM*

How did c1ccc2nc(-c3nc4ccccc4[nH]3)ccc2c1 do in these assays?
HEK293 cAMP cs: inconclusive; Imprint erasure: -94%; TSHR ag: inconclusive; p53ts 32C kill: 3.2µM*; IkB signaling: inconclusive; p53ts 39C tox: 2µM*

What do the screens show for `CN(C)c1nc(-c2ccccc2C(F)(F)F)nc2ccccc12`?
HEK293 cAMP cs: 27%; Imprint erasure: -13%; TSHR ag: 14%; p53ts 32C kill: 15%; IkB signaling: 2%[11.4 µM]; p53ts 39C tox: -11%

What do the screens show for `O=C(CSc1nc2c(c(C(F)(F)F)n1)CCc1ccccc1-2)NCc1ccco1`?
HEK293 cAMP cs: 25µM*; Imprint erasure: -16%; TSHR ag: inconclusive; p53ts 32C kill: -6%; IkB signaling: 0%; p53ts 39C tox: -15%

What do the screens show for `O=C(Nc1cnccn1)c1ccncc1`?
HEK293 cAMP cs: 14%; Imprint erasure: -4%; TSHR ag: 21%; p53ts 32C kill: 12%; IkB signaling: -5%; p53ts 39C tox: 17%

How did CC(C)c1ccccc1S(=O)(=O)c1cc(N)c2ncccc2c1[N+](=O)[O-] do in these assays?
HEK293 cAMP cs: inconclusive; Imprint erasure: -22%; TSHR ag: inconclusive; p53ts 32C kill: 11%; p53ts 39C tox: 3.2µM*

What do the screens show for `O=C(Cn1ccn(-c2ccc(F)c(F)c2)c(=O)c1=O)c1ccc(F)cc1`?
Imprint erasure: -14%[10.9 µM]; p53ts 32C kill: 0%; IkB signaling: 0%; p53ts 39C tox: -25%

What do the screens show for `CCOc1ccc2[nH]c(=O)c(C(c3nnnn3Cc3ccco3)N3CCCC(C)C3)cc2c1` (stereo not drawn)?
HEK293 cAMP cs: 7.9µM*; Imprint erasure: -9%; TSHR ag: inconclusive; p53ts 32C kill: 13%; IkB signaling: inconclusive; p53ts 39C tox: -5%

What do the screens show for `Cc1noc(NS(=O)(=O)c2cccc3c(N(C)C)cccc23)c1C`?
HEK293 cAMP cs: inconclusive; Imprint erasure: -5%; TSHR ag: inconclusive; p53ts 32C kill: -5%; IkB signaling: 1%; p53ts 39C tox: -1%

What do the screens show for `CS(=O)(=O)Nc1ccc(-c2nc3ccccc3s2)cc1`?
Imprint erasure: -69%[10.9 µM]; p53ts 32C kill: 4µM*; IkB signaling: 24%; p53ts 39C tox: 2µM*

How did O=C1c2ccccc2C(=O)N1CCCc1nc(-c2ccc(Cl)cc2)no1 do in these assays?
HEK293 cAMP cs: 0.16µM*; Imprint erasure: -2%; TSHR ag: inconclusive; p53ts 32C kill: 0%; IkB signaling: -1%; p53ts 39C tox: -1%

Results for Cc1ccc2cc(CN(Cc3ccco3)C(=O)NCc3ccccc3)c(=O)[nH]c2c1C ?
HEK293 cAMP cs: inconclusive; Imprint erasure: -16%; TSHR ag: inconclusive; p53ts 32C kill: -4%; IkB signaling: inconclusive; p53ts 39C tox: -8%

What do the screens show for `Cc1cccc(CCNC(=O)c2ccc3c(c2)nc2n3CCCCC2)c1`?
Imprint erasure: -7%[10.9 µM]; p53ts 32C kill: 13µM*; IkB signaling: inconclusive; p53ts 39C tox: 7.9µM*

What do the screens show for `Cc1cc(C)n(-c2nc3ccccc3c(=O)n2OCC(=O)Nc2c(C)cccc2C)n1`?
HEK293 cAMP cs: 27%; Imprint erasure: -20%; TSHR ag: 13µM*; p53ts 32C kill: 6%; IkB signaling: 2%; p53ts 39C tox: 2%

Results for Cc1cccc(NC(=O)C2CCCN(c3nc4ccccc4s3)C2)c1C (stereo not drawn) ?
Imprint erasure: -5%[10.9 µM]; p53ts 32C kill: 12%; IkB signaling: inconclusive; p53ts 39C tox: -16%

Results for Cc1cccc(CNc2cc(-c3ccccc3CN(C)C)ncn2)c1 ?
HEK293 cAMP cs: 29%; Imprint erasure: -7%; TSHR ag: 28%; p53ts 32C kill: -8%; IkB signaling: -1%[11.4 µM]; p53ts 39C tox: -10%

Results for Cc1ccc(S(=O)(=O)c2c(C)nn(C(C)(C)C)c2OC(=O)c2cccs2)cc1 ?
HEK293 cAMP cs: 22%; Imprint erasure: -30%; TSHR ag: 8%; p53ts 32C kill: inconclusive; IkB signaling: 3%; p53ts 39C tox: 16µM*

Screening results: PubChem, National Center for Advancing Translational Sciences (NCATS)
